Holding throughout (assay): DAPPL (digital affinity profiling via proximity ligation, sequencing); 10 mM Tris-HCl pH 7.5, 50 mM NaCl, 1 mM DTT, 4% glycerol, room temperature, 30 min; GST-TFs on glutathione beads, 16-mer random dsDNA library, 0.1% formaldehyde crosslink after washing; high values mean tight binding
Details in all cases: protein: recombinant; tags: N-terminal GST; dsDNA, one strand shown

In one assay the target is T1, ERF (Homo sapiens, UniProt P50548 1-548).
T1 sequence: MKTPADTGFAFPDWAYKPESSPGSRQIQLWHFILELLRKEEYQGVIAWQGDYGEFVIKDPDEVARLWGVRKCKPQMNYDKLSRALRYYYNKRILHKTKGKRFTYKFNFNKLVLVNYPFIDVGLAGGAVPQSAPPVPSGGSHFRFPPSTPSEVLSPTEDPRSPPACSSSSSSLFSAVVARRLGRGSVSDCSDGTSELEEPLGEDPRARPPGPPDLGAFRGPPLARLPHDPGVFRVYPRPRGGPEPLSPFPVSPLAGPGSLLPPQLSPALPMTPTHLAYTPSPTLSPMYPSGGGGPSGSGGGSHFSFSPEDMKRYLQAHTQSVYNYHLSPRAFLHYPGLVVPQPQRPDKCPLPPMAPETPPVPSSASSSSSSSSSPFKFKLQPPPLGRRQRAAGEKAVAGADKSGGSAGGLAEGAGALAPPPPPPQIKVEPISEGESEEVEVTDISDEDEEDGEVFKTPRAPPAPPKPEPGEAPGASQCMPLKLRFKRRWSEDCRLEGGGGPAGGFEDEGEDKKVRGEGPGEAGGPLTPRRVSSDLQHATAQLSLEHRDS
In a few lines:
(§1)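 Pools of DNA-barcoded human transcription factors, expressed in yeast as GST fusions on glutathione beads and combined with a tag-only sample, were incubated with 200 nmole of a 16-mer random double-stranded DNA library. Incubation took 30 min at room temperature in Tris/NaCl/DTT/glycerol buffer and was followed by washing, 0.1% formaldehyde crosslinking, proximity ligation (BsaI/T4 ligase, 1 h, 37 °C), PCR amplification and sequencing on an Illumina NextSeq500. Binding signal is the ratio of a hexamer's read frequency for a factor to its frequency for the tag-only sample.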

The target of the next assay is T2, ETV3L (Homo sapiens, UniProt Q6ZN32 1-361).
T2 sequence: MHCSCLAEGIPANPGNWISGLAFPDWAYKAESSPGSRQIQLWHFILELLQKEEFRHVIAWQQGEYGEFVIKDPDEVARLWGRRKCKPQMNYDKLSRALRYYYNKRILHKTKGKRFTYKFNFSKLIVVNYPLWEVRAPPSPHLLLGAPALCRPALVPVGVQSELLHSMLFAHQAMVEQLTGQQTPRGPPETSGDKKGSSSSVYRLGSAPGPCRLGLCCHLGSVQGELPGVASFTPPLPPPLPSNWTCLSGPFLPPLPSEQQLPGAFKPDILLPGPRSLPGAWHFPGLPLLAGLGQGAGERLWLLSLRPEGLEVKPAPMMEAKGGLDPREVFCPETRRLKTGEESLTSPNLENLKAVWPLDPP
In a few lines:
as §1

The next assay concerns the target T3, ETS2 (Homo sapiens, UniProt P15036 1-469).
T3 sequence: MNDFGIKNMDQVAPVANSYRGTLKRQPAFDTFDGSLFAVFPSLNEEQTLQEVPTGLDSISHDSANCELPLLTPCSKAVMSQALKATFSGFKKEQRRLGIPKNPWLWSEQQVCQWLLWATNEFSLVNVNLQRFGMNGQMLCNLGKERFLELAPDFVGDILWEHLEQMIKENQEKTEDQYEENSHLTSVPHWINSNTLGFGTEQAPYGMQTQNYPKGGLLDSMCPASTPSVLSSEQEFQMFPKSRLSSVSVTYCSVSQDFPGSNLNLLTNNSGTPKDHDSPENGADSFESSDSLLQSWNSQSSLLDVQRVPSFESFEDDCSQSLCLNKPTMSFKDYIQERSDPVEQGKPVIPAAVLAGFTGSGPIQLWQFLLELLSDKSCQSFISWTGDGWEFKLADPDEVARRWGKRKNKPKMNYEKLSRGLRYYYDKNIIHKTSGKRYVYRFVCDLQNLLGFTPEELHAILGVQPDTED
The procedure, abridged:
as §1

For the next assay, the target named is T4, SPDEF (Homo sapiens, UniProt O95238 1-335).
T4 sequence: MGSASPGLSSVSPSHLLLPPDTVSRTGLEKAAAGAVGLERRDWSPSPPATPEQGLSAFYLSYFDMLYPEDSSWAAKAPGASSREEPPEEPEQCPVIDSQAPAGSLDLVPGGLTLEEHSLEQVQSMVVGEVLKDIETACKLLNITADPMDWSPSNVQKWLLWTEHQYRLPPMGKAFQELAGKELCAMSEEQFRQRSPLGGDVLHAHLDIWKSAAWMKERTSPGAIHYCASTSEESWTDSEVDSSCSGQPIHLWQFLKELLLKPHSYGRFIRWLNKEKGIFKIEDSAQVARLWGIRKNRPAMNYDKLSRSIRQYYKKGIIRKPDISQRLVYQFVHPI
The procedure, abridged: as §1

The target in a further assay is T5, ETV7 (Homo sapiens, UniProt Q9Y603 1-341).
T5 sequence: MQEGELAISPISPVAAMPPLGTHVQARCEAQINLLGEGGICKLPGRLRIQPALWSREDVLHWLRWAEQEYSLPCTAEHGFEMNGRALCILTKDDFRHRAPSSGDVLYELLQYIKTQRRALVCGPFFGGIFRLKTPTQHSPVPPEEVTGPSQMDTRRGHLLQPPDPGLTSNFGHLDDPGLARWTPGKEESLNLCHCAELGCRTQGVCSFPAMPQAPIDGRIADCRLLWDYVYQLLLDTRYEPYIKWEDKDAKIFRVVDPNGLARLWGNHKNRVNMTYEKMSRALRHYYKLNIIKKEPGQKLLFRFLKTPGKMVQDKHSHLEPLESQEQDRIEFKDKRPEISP
The procedure, abridged:
as §1

In a further assay the target is T6, ELF5 (Homo sapiens, UniProt Q9UKW6-2 1-255).
T6 sequence: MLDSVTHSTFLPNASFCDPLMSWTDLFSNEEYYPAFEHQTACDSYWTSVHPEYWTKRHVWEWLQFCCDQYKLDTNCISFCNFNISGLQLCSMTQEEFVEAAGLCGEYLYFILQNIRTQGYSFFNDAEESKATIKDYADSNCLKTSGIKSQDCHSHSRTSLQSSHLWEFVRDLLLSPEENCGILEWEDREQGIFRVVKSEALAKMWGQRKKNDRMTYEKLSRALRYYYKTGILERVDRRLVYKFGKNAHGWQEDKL
In a few lines: as §1

A further assay concerns the target T7, ETV3 (Homo sapiens, UniProt P41162-2 1-143).
T7 sequence: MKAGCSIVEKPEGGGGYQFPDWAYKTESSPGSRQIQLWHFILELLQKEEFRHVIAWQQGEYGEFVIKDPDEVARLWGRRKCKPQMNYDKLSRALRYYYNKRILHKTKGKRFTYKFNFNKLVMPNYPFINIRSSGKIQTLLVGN
The procedure, abridged:
as §1

The target of the next assay is ETV6 (Homo sapiens, UniProt P41212 1-452). The procedure, abridged: as §1
ETV6, sequence (P41212 whole entry): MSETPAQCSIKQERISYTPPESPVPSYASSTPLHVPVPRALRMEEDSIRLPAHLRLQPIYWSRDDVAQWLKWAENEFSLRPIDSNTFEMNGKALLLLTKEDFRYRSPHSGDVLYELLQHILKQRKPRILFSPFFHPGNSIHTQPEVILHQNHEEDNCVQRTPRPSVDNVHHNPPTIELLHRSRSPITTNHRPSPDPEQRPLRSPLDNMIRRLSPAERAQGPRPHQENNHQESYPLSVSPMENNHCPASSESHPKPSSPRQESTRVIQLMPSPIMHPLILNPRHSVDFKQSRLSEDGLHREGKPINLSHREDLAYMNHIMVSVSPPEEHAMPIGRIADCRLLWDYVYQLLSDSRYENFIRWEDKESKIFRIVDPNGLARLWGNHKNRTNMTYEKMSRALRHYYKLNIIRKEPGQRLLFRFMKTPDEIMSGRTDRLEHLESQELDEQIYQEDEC

For the sequence CACTGC, the binding signal is 1.38 fold enrichment (6-mer frequency, TF over GST control) with ERF; 1.59 fold enrichment (6-mer frequency, TF over GST control) with ETV3L; 1.4 fold enrichment (6-mer frequency, TF over GST control) with ETS2; 1.42 fold enrichment (6-mer frequency, TF over GST control) with SPDEF; 1.42 fold enrichment (6-mer frequency, TF over GST control) with ETV7; 1.23 fold enrichment (6-mer frequency, TF over GST control) with ELF5. Also, the binding signal with ETV3 was 1.26 fold enrichment (6-mer frequency, TF over GST control); with ETV6, 1.41 fold enrichment (6-mer frequency, TF over GST control).

As for GCCTAT, the binding signal in the assay with ERF is 1.23 fold enrichment (6-mer frequency, TF over GST control); with ETV3L, 1.28 fold enrichment (6-mer frequency, TF over GST control); with ETS2, 1.09 fold enrichment (6-mer frequency, TF over GST control); with SPDEF, 1.27 fold enrichment (6-mer frequency, TF over GST control); with ETV7, 1.24 fold enrichment (6-mer frequency, TF over GST control); in the assay with ELF5 it was 1.15 fold enrichment (6-mer frequency, TF over GST control). In addition, the binding signal with ETV3 was 1.21 fold enrichment (6-mer frequency, TF over GST control); with ETV6, 1.19 fold enrichment (6-mer frequency, TF over GST control).

With TTAGTA, the binding signal in the assay with ERF was 1.17 fold enrichment (6-mer frequency, TF over GST control); in the assay with ETV3L it was 1.07 fold enrichment (6-mer frequency, TF over GST control); with ETS2, 1.09 fold enrichment (6-mer frequency, TF over GST control); with SPDEF, 1.12 fold enrichment (6-mer frequency, TF over GST control); with ETV7, 1.14 fold enrichment (6-mer frequency, TF over GST control); in the assay with ELF5, 1.07 fold enrichment (6-mer frequency, TF over GST control). In addition, the binding signal with ETV3 was 1.27 fold enrichment (6-mer frequency, TF over GST control); in the assay with ETV6, 1.12 fold enrichment (6-mer frequency, TF over GST control).

For the sequence ACCGCC, the binding signal was 1.21 fold enrichment (6-mer frequency, TF over GST control) in the assay with ERF; 1.25 fold enrichment (6-mer frequency, TF over GST control) in the assay with ETV3L; 1.24 fold enrichment (6-mer frequency, TF over GST control) with ETS2; 1.29 fold enrichment (6-mer frequency, TF over GST control) in the assay with SPDEF; 1.21 fold enrichment (6-mer frequency, TF over GST control) with ETV7; 1.23 fold enrichment (6-mer frequency, TF over GST control) in the assay with ELF5. The binding signal in the assay with ETV3 is 1.44 fold enrichment (6-mer frequency, TF over GST control); with ETV6 it was 1.26 fold enrichment (6-mer frequency, TF over GST control).

AAAGAA: the binding signal was 1.27 fold enrichment (6-mer frequency, TF over GST control) with ERF; 1.19 fold enrichment (6-mer frequency, TF over GST control) with ETV3L; 1.26 fold enrichment (6-mer frequency, TF over GST control) with ETS2; 1.18 fold enrichment (6-mer frequency, TF over GST control) in the assay with SPDEF; 1.36 fold enrichment (6-mer frequency, TF over GST control) with ETV7; 1.23 fold enrichment (6-mer frequency, TF over GST control) with ELF5. The binding signal with ETV3 was 1.2 fold enrichment (6-mer frequency, TF over GST control); in the assay with ETV6, 1.3 fold enrichment (6-mer frequency, TF over GST control).

Turning to CTCCCT, the binding signal in the assay with ERF is 1.72 fold enrichment (6-mer frequency, TF over GST control); in the assay with ETV3L it was 1.54 fold enrichment (6-mer frequency, TF over GST control); with ETS2 it was 1.57 fold enrichment (6-mer frequency, TF over GST control); with SPDEF, 1.53 fold enrichment (6-mer frequency, TF over GST control); with ETV7, 1.52 fold enrichment (6-mer frequency, TF over GST control); with ELF5 it was 1.41 fold enrichment (6-mer frequency, TF over GST control). Besides, the binding signal in the assay with ETV3 was 1.55 fold enrichment (6-mer frequency, TF over GST control); with ETV6, 1.37 fold enrichment (6-mer frequency, TF over GST control).

Regarding ACACTA, the binding signal with ERF was 1.15 fold enrichment (6-mer frequency, TF over GST control); with ETV3L, 1.18 fold enrichment (6-mer frequency, TF over GST control); with ETS2, 1.1 fold enrichment (6-mer frequency, TF over GST control); with SPDEF, 1.09 fold enrichment (6-mer frequency, TF over GST control); with ETV7, 1.15 fold enrichment (6-mer frequency, TF over GST control); in the assay with ELF5, 1.09 fold enrichment (6-mer frequency, TF over GST control). The binding signal in the assay with ETV3 is 1.12 fold enrichment (6-mer frequency, TF over GST control); in the assay with ETV6, 1.21 fold enrichment (6-mer frequency, TF over GST control).

Turning to CTAAAC, the binding signal with ERF is 1.17 fold enrichment (6-mer frequency, TF over GST control); with ETV3L, 1.18 fold enrichment (6-mer frequency, TF over GST control); with ETS2, 1.19 fold enrichment (6-mer frequency, TF over GST control); in the assay with SPDEF it was 1.22 fold enrichment (6-mer frequency, TF over GST control); with ETV7, 1.2 fold enrichment (6-mer frequency, TF over GST control); in the assay with ELF5, 1.19 fold enrichment (6-mer frequency, TF over GST control). Also, the binding signal in the assay with ETV3 is 1.25 fold enrichment (6-mer frequency, TF over GST control); with ETV6, 1.17 fold enrichment (6-mer frequency, TF over GST control).

Take AATTCT: the binding signal with ERF is 1.33 fold enrichment (6-mer frequency, TF over GST control); with ETV3L, 1.29 fold enrichment (6-mer frequency, TF over GST control); with ETS2, 1.29 fold enrichment (6-mer frequency, TF over GST control); with SPDEF, 1.23 fold enrichment (6-mer frequency, TF over GST control); in the assay with ETV7, 1.26 fold enrichment (6-mer frequency, TF over GST control); in the assay with ELF5 it was 1.22 fold enrichment (6-mer frequency, TF over GST control). The binding signal is 1.25 fold enrichment (6-mer frequency, TF over GST control) with ETV3 and 1.25 fold enrichment (6-mer frequency, TF over GST control) with ETV6.

Source of the values: PMC7862700, “An all-to-all approach to the identification of sequence-specific readers for epigenetic DNA modifications on cytosine”.
